One may read the AC50 as the concentration giving half of the maximal activity seen.

Records with an inconclusive call do not appear. Calls of active or inactive are those of the source. How the source made its calls: active means hit-call score of the fitted dose curve at least 0.9, where 1 is the maximum; inconclusive means response in the unintended direction; inactive means score below 0.9.

rat Serotonin Transporter (SERT), Slc6a4 (gene 25553), sequence (P31652 whole entry, looked up): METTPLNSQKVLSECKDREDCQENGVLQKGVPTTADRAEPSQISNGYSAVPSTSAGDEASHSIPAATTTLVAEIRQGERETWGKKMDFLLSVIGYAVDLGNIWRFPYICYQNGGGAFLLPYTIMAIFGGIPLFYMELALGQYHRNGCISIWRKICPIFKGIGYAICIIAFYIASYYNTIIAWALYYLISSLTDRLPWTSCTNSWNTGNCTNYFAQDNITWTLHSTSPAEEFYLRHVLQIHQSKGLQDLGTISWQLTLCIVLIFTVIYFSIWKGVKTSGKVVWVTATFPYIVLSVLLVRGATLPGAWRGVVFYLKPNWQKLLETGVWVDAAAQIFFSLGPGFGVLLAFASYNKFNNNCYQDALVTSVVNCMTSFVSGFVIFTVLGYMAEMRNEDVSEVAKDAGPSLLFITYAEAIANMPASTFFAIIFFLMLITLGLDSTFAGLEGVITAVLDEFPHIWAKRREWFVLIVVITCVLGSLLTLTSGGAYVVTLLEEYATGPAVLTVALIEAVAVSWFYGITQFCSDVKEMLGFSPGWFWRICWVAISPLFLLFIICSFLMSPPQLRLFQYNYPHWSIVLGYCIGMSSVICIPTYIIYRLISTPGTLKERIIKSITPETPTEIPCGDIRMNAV

In one test the target is rat Serotonin Transporter (SERT), Slc6a4 (gene 25553) (UniProt P31652). Briefly: NVS_TR_rSERT: NovaScreen (NVS) Transporter Assay for rat Serotonin Transporter (SERT) (AID 2283375). The procedure, abridged:
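Rat forebrain membranes were incubated with test chemical for 1 hour; radioligand binding to SERT was measured by filter-based scintillation counting. Primary screen ran in duplicate at 25 uM, with actives followed up in concentration series; DMSO served as negative control.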
On to `CNC(=O)Oc1cccc2ccccc12`, for which the AC50 was 7.36 µM (active).

Turning to `COP(=S)(OC)Oc1ccc([N+](=O)[O-])c(C)c1`, the AC50 is 3.37 µM (active). `C=C(C)CN(CC)c1c([N+](=O)[O-])cc(C(F)(F)F)cc1[N+](=O)[O-]`: the result was inactive. Consider `CCOC(=O)C(C)OC(=O)c1cc(Oc2ccc(C(F)(F)F)cc2Cl)ccc1[N+](=O)[O-]` (stereo not given), for which the result was inactive. As to `CCOc1nc(F)cc2nc(S(=O)(=O)Nc3c(Cl)cccc3Cl)nn12`, the molecule was classed as inactive.

A further test deals with Norway rat Vesicular Monoamine Transporter (VMAT2), neurotransmitter transporter, Slc18a2 (gene 25549) (UniProt Q01827). Briefly: NVS_TR_rVMAT2: NovaScreen (NVS) Transporter Assay for Norway rat Vesicular Monoamine Transporter (VMAT2), neurotransmitter transporter (AID 2283376).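 Further: actives lower the bound radioligand signal below the DMSO level.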 The procedure, abridged: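 Binding endpoint from rat forebrain tissue, cell-free; 1 h incubation; filtered radioligand counted; 25 uM duplicate primary then dose series; DMSO negative control.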
Norway rat Vesicular Monoamine Transporter (VMAT2), neurotransmitter transporter, Slc18a2 (gene 25549), sequence (Q01827 whole entry, looked up): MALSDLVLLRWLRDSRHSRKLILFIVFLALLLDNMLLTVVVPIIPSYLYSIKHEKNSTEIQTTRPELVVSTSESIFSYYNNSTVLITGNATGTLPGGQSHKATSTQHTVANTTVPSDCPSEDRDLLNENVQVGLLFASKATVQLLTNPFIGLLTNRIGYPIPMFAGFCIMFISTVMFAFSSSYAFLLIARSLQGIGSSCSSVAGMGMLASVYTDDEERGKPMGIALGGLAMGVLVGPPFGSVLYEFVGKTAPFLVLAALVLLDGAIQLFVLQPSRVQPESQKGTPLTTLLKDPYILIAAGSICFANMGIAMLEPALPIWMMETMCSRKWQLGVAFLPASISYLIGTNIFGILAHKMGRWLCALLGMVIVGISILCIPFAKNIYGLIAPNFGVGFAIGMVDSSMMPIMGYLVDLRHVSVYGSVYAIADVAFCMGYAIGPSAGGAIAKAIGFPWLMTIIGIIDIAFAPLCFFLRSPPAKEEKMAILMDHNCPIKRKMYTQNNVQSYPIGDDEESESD
As to `CCOP(=S)(OCC)Oc1nc(Cl)n(C(C)C)n1`, the call was inactive. As for `Clc1nc(Cl)nc(Nc2ccccc2Cl)n1`, the molecule was called inactive. Same read-out and setting: in the case of `Cc1cc(C)nc(Nc2ccccc2)n1` it was “inactive”. `CCCCC(O)(Cn1cncn1)c1ccc(Cl)cc1Cl` (stereo not given): the AC50 was 15 µM (active).

Consider `N#Cc1c[nH]cc1-c1cccc2c1OC(F)(F)O2`, for which the outcome was inactive. `CC(C)NC(=O)N1CC(=O)N(c2cc(Cl)cc(Cl)c2)C1=O`: the outcome was inactive.

Another test deals with human Norepinephrine Transporter (NET), SLC6A2 (gene 6530) (UniProt P23975). Briefly: NVS_TR_hNET: NovaScreen (NVS) Transporter Assay for human Norepinephrine Transporter (NET) (AID 2283377).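 Further: cell-free membrane protein extracted from CHO cells expressing human NET; displacement of radioligand from human NET seen as loss of scintillation signal.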 The essentials: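 In this cell-free binding screen, chemicals at 25 uM (duplicate) compete with a radioligand for CHO-derived human NET over 1 hour, with filter-based radiodetection.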
human Norepinephrine Transporter (NET), SLC6A2 (gene 6530), sequence (P23975 whole entry, looked up): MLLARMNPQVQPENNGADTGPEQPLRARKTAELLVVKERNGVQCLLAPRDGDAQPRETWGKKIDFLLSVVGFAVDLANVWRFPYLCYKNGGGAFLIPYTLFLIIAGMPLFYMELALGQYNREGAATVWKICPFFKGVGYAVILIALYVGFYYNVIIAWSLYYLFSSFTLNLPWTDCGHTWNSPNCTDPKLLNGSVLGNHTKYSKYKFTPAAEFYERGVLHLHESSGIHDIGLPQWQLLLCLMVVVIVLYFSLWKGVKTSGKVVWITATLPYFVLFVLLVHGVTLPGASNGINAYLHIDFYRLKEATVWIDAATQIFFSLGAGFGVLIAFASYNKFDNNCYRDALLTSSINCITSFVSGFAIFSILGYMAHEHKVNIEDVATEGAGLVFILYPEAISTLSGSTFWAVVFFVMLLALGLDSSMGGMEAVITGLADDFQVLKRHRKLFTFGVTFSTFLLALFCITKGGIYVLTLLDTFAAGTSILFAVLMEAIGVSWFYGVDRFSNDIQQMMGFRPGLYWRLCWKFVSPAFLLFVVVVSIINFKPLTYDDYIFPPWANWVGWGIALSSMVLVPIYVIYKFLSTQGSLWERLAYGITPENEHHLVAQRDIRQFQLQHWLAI
In the case of `CC1(C)C(C=C(Cl)Cl)C1C(=O)OC(C#N)c1cccc(Oc2ccccc2)c1` (stereo not given), the AC50 is 12.2 µM (active). `Cn1c(-c2ccccc2)cc(-c2ccccc2)[n+]1C`: the AC50 was 2.75 µM (active). Still for that read-out and setting: the value for `O=P(O)(O)CCCl` was 10.6 µM (active); that for `Cc1c(COC(=O)[C@@H]2[C@H](/C=C(\Cl)C(F)(F)F)C2(C)C)cccc1-c1ccccc1` was 0.345 µM (active); that for `Cc1cc(C)nc(Nc2ccccc2)n1` was 4.72 µM (active). `CC(C)=CC1C(C(=O)OCc2coc(Cc3ccccc3)c2)C1(C)C` (stereo not given): the AC50 was 10.2 µM (active). Consider `C=C(C)CN(CC)c1c([N+](=O)[O-])cc(C(F)(F)F)cc1[N+](=O)[O-]`, for which the AC50 was 7.07 µM (active). On to `CCCCC(O)(Cn1cncn1)c1ccc(Cl)cc1Cl` (stereo not given), for which the AC50 is 13.3 µM (active). `CC(C)N1C(=O)c2ccccc2NS1(=O)=O`: the AC50 was 14.2 µM (active).

The values above are taken from PubChem BioAssay (EPA / NIEHS).
